Structures are written as SMILES. Inconclusive results are not listed. Unmarked numbers belong to inactive results. Active and inactive are the calls of the source. The call rests on the fitted dose curve; in most records, active means well fitted cell-killing curve with a large enough effect in the repeat runs; inconclusive means weak or mixed curves, or effect the other way; inactive means flat fitted curve, though single readings scatter.
On the % scale 0 is the no-effect control and ±100 the full control effect.

This test can be described thus: cAMP Responsive Elements (CRE) small molecule antagonists, cell-based qHTS assay: qHTS cell viability counter screen (AID 2060913). Further: nearly all actives have a fitted effect of over 40% in size. The note with it: CRE-bla HEK293T viability, CellTiter-Glo luminescence, 5 h; series mostly up to 92.4 µM; viability change, negative = cytotoxic: at the top concentration. Summed up:
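CRE-bla HEK293T cells were seeded in assay medium with 10% dialyzed FBS, incubated 18 hrs at 37 C, then exposed to compounds plus 0.25 uM final NKH477 for 3 hrs. Viability was read by CellTiter-Glo luminescence after 30 min, in the same wells.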
On the technique in general: qHTS replaces the single test concentration by a dilution series.
`CCc1cccc(CC)c1`: the “viability change, negative = cytotoxic” value was -5.81%.

Take `O=C(O)CCC(=O)C(=O)O`: the “viability change, negative = cytotoxic” value was -0.0723%.

`O=C(O)c1cn(-c2ccc(F)cc2)c2cc(N3CCNCC3)c(F)cc2c1=O`: the Potency result is “inactive”.

Regarding `CC(CN=Cc1ccccc1O)N=Cc1ccccc1O` (stereo unspecified), the “viability change, negative = cytotoxic” value was 0.251%.

As to `CCN(Cc1cccc(S(=O)(=O)O)c1)c1ccc(C(=C2C=CC(=[N+](CC)Cc3cccc(S(=O)(=O)[O-])c3)C=C2)c2ccccc2)cc1`, the “viability change, negative = cytotoxic” value is 4.52% [at 42.5 µM].

For `Cc1cn[nH]c1`, the “viability change, negative = cytotoxic” value was -2.08% [at 42.5 µM].

As to `CCOCCOCCOCCO`, the Potency result was “inactive”.

On to `NCCN1CCNC1=O`, for which the “viability change, negative = cytotoxic” value was -0.386%.

On to `O=C(O)Cc1ccc(Cl)cc1Cl`, for which the “viability change, negative = cytotoxic” value was -0.818%.

`CCCCN(CCC(=O)OCC)C(C)=O`: the “viability change, negative = cytotoxic” value is 0.14%.

For `Cc1cnc(C)c(C)n1`, the “viability change, negative = cytotoxic” value was 0.353%.

In the case of `C=C(C)C(=O)OCCOC(=O)CC(C)=O`, the “viability change, negative = cytotoxic” value is -8.49%.

Turning to `C=CCOc1cc(Cl)ccc1C(=O)NCCN(CC)CC`, the “viability change, negative = cytotoxic” value is -3.62% [at 42.5 µM].

With `CC(C)=CCOC(=O)c1ccccc1`, the “viability change, negative = cytotoxic” value was 6.31%.

Turning to `Nc1ccn([C@@H]2O[C@H](CO)[C@@H](O)C2O)c(=O)n1` (stereo partly specified), the “viability change, negative = cytotoxic” value was 2.77%.

Take `O=c1[nH]cccc1O`: the “viability change, negative = cytotoxic” value is -8.66%.

In the case of `CCN(CC)c1cccc(C)c1`, the “viability change, negative = cytotoxic” value was -2.18%.

Take `CN/C(=C\[N+](=O)[O-])NCCSCc1ccc(CN(C)C)o1`: the Potency entry is “inactive”.

In the case of `CCCCCCC1CCCC(=O)O1` (stereo unspecified), the “viability change, negative = cytotoxic” value was -6.17%.

Consider `CS(C)(=O)=O`, for which the “viability change, negative = cytotoxic” value is 2.08%.

Regarding `CCCCCCCCC(CO)CCCCCC` (stereo unspecified), the “viability change, negative = cytotoxic” value is -1.19%.

Regarding `CCCCN1CCCC[C@H]1C(=O)Nc1c(C)cccc1C`, the “viability change, negative = cytotoxic” value was -6.62% [at 42.5 µM].

For `O=[N+]([O-])c1ccc(F)cc1F`, the “viability change, negative = cytotoxic” value is 5.53%.

As for `O=C(CCCN1CCC(O)(c2cccc(C(F)(F)F)c2)CC1)c1ccc(F)cc1`, the “viability change, negative = cytotoxic” value was -9.15% [at 42.5 µM].

With `Cc1ccnc2c1NC(=O)c1cccnc1N2C1CC1`, the Potency entry is “inactive”.

For the compound `CCCN(CCC)C(=O)SCC`, the Potency entry was “inactive”.

The values are drawn from PubChem BioAssay (Tox21).
